{"source": "PubChem BioAssay (EPA / NIEHS)", "key": {"IYD (gene 389434)": {"test_system": "IYD (gene 389434)", "experiment": "CCTE_GLTED_hIYD: CCTE's human Iodotyrosine Deiodinase (xIYD) Inhibition Assay, Great Lakes Toxicology and Ecology Division (GLTED) Lab (AID 2284317);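 also: cell-free human IYD enzyme made in baculovirus insect cells; iodide freed from monoiodotyrosine measured by cerium arsenite color change at 420 nm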", "summary_of_the_method": "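Human IYD expressed in a baculovirus-insect cell system was incubated 3 h with monoiodotyrosine and test chemical. Released iodide, separated on Dowex columns, was quantified by the Sandell-Kolthoff reaction at 420 nm; plates were normalized to MNT and DMSO/NaOH controls.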"}, "[1]": {"experiment": "CCTE_Deisenroth_5AR_NBTE_acceptor: CCTE's 5alpha-reductase NanoBRET Target Engagement Assay - Autofluorescence Screen, Deisenroth Lab (AID 2284321; active = hit-call score of the fitted dose curve at least 0.9, where 1 is the maximum; inactive = score below 0.9)", "details": "actives raise or lower the signal", "summary_of_the_method": "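Acceptor-channel fluorescence flags artifacts, with excitation fixed at 460 nm. Nominal 100 uM chemical samples were read in triplicate runs, and signal changes were fitted in both directions relative to DMSO.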"}, "SRD5A2 (gene 6716)": {"test_system": "SRD5A2 (gene 6716)", "experiment": "CCTE_Deisenroth_5AR_NBTE_ratio: CCTE's 5alpha-reductase NanoBRET Target Engagement Assay - Ratio, Deisenroth Lab (AID 2284322; active = hit-call score of the fitted dose curve at least 0.9, where 1 is the maximum; inactive = score below 0.9)", "details": "actives raise or lower the signal", "summary_of_the_method": "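Reverse-transfect HEK293T with pNLF1-C-SRD5A2, express 20 h. Pre-incubate cells with chemical 3 h (8-point series, 10 nM - 29.9 uM, duplicate). Add testosterone tracer, 2 h more. Add substrate/inhibitor, read donor and acceptor emission.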"}, "[2]": {"experiment": "IUF_NPC5_oligodendrocyte_differentiation_120hr: Leibniz Research Institute for Environmental Medicine (IUF) 120-hour Oligodendrocyte Differentiation Assay (NPC5) (AID 2284304);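 also: primary human fetal neural progenitor spheres plated to migrate and differentiate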", "summary_of_the_method": "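Oligodendrocyte differentiation scored as O4-positive cells, found by CNN image analysis, as percent of Hoechst-stained nuclei in the migration area. Scoring followed 5 days of exposure of plated hNPC neurospheres differentiating in DMEM/F12 N2 medium at 37C, with compound refreshed at day 3.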"}, "[3]": {"experiment": "IUF_NPC4_neurite_area_120hr: Leibniz Research Institute for Environmental Medicine (IUF) 120-hour Neuronal Morphology Assay for Neurite Area (NPC4) (AID 2284305)", "summary_of_the_method": "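Human fetal neural progenitor spheres (0.3 mm) plated on poly-D-lysine/laminin in N2 differentiation medium, exposed 120 h (7 concentrations, DMSO ≤0.1%, half-medium refresh day 3). Fixed, TUBB3 immunostained; mean neurite area per neuron by Omnisphero skeletonization.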"}, "[4]": {"experiment": "IUF_NPC2-5_cytotoxicity_72hr: Cytotoxicity Assessment at 72 hours in the Leibniz Research Institute for Environmental Medicine (IUF) Neural Progenitor Cell Migration and Differentiation Assay for Cytotoxicity (NPC2-5) (AID 2284306);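 also: LDH release into supernatant measured by resorufin fluorescence marking membrane damage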", "summary_of_the_method": "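Human fetal primary neural progenitor spheres (0.3 mm) plated on poly-D-lysine/laminin in N2 differentiation medium, exposed from day 0 at 37C. LDH-dependent resazurin-to-resorufin fluorescence in supernatant at 72 h; 7 concentrations, DMSO at most 0.1%.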"}, "[5]": {"experiment": "IUF_NPC2-5_cytotoxicity_120hr: Cytotoxicity Assessment at 120 hours in the Leibniz Research Institute for Environmental Medicine (IUF) Neural Progenitor Cell Migration and Differentiation Assay (NPC2-5) (AID 2284307);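 also: LDH released into supernatant as membrane damage marker via resorufin fluorescence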", "summary_of_the_method": "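Membrane-integrity loss measured as LDH activity in medium supernatant via resazurin-to-resorufin fluorescence after 120 h exposure. hNPC spheres from GW 16-19 fetal cortex differentiated on poly-D-lysine/laminin, 37C, medium half-refreshed day 3; seven concentrations, DMSO max 0.1%.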"}, "[6]": {"experiment": "IUF_NPC2-5_cell_number_120hr: Cell Number Assessment at 120 hours in the Leibniz Research Institute for Environmental Medicine (IUF) Neural Progenitor Cell Migration and Differentiation Assay (NPC2-5) (AID 2284308; active = hit-call score of the fitted dose curve at least 0.9, where 1 is the maximum; inactive = score below 0.9)", "summary_of_the_method": "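Counting of all Hoechst-stained nuclei in the migration area at 120 h, versus DMSO control. Primary hNPC spheres differentiated on poly-D-lysine/laminin in N2 medium at 37C, dosed from day 0 (7 concentrations, DMSO ≤0.1%), half-refed day 3.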"}, "[7]": {"experiment": "IUF_NPC2-5_viability_120hr: Viability Assessment at 120 hours in the Leibniz Research Institute for Environmental Medicine (IUF) Neural Progenitor Cell Migration and Differentiation Assay (NPC2-5) (AID 2284312; active = hit-call score of the fitted dose curve at least 0.9, where 1 is the maximum; inactive = score below 0.9)", "summary_of_the_method": "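Human fetal neural progenitor spheres (0.3 mm) plated on poly-D-lysine/laminin in N2 differentiation medium, exposed 120 h with half-medium refresh at day 3. Viability by alamar blue resazurin fluorescence; 7 concentrations, DMSO max 0.1%.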"}, "[8]": {"experiment": "TAMU_PeakParms_SingleDonor1434_Asystole: Texas A&M University (TAMU) 1.5-hr Human Induced Pluripotent Stem Cell (iPSC)-derived Cardiomyocytes Calcium (Ca+2) Flux Assay for Cardiotoxicity: Asystole (quiescence of beating) (AID 2284328)", "summary_of_the_method": "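Donor 1434 iPSC-cardiomyocytes exposed 90 min at 37C, 5% CO2, to 0.2, 1, 10 and 100 uM in 0.5% DMSO. Ca2+ dye fluorescence gave average peak frequency; POD is EC95, a 95% beat-rate drop versus controls.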"}, "[9]": {"experiment": "IUF_NPC1_cytotoxicity_72hr: Cytotoxicity Assessment at 72 hours in the Leibniz Research Institute for Environmental Medicine (IUF) Neural Progenitor Cell Proliferation Assay (NPC1) (AID 2284332)", "summary_of_the_method": "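Single human fetal cortex neural progenitor spheres (GW 16-19, 0.25-0.35 mm) in EGF/FGF proliferation medium were exposed to compound for 72 h at 37C without renewal. Medium LDH release was read as resorufin fluorescence and fitted as gain-of-signal.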"}, "[10]": {"test_system": "Brachyury (BRA) Protein Expression, Deisenroth Lab, TBXT (gene 6862)", "experiment": "CCTE_Deisenroth_DEVTOX-GLR_legacy_Bra: (Legacy) CCTE's DevTox GLR-Endo Assay Evaluation of Brachyury (BRA) Protein Expression, Deisenroth Lab (AID 2284329; active = hit-call score of the fitted dose curve at least 0.9, where 1 is the maximum; inactive = score below 0.9)", "summary_of_the_method": "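RUES2-GLR human pluripotent cells are differentiated for 48 h and receive two chemical exposures 24 h apart, at 10 concentrations from 1 nM to 200 uM. Cells are fixed, nuclei stained and imaged. Bra+ cells are those with mean Bra intensity over 5x BMAD above the pluripotent control median, expressed as a percentage of cell count, after subtracting the 0.2% DMSO control median.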"}, "[11]": {"experiment": "CCTE_Deisenroth_DEVTOX-GLR_legacy_CellCount: (Legacy) Viability Assessment in CCTE's DevTox GLR-Endo Assay, Deisenroth Lab (AID 2284331; active = hit-call score of the fitted dose curve at least 0.9, where 1 is the maximum; inactive = score below 0.9)", "details": "actives raise or lower the signal", "summary_of_the_method": "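Nuclei count by fluorescence high-content imaging (5 fields/well) after 48 h differentiation of RUES2-GLR cells. Two exposures, 24 h apart; 1 nM - 200 uM series; n=4. Bidirectional fit vs DMSO.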"}, "[12]": {"experiment": "VALA_TUBHUV_Agonist_CellCount: Viability Assessment in the VALA Sciences human Umbilical Vein Endothelial Tubule Formation (TUBHUV) Agonism Assay (AID 2284309)", "summary_of_the_method": "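HUVEC co-cultured 1:3 with HDF for 3 days in 10 ng/ml VEGF, then compounds added in VEGF medium for a further 3 days (72 h). Nuclear-stain/CD31 imaging cell count. Positive-direction fit versus 0.1% DMSO vehicle.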"}, "[13]": {"experiment": "VALA_TUBHUV_Antagonist_CellCount: Viability Assessment in the VALA Sciences human Umbilical Vein Endothelial Tubule Formation (TUBHUV) Antagonism Assay (AID 2284310)", "summary_of_the_method": "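HUVEC co-cultured with HDF (1:3) 3 days in 10 ng/ml VEGF, then 3 days with compounds in VEGF medium. Fixed, nuclear stain and CD31 immunofluorescence, imaged; cell counts fitted versus 0.1% DMSO, loss of signal read as lower viability.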"}, "[14]": {"experiment": "VALA_TUBIPS_Antagonist_TubuleLength: VALA Sciences human iPS-derived Endothelial Tubule Formation (TUBIPS) Antagonist Assay (AID 2284313)", "summary_of_the_method": "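Cells grown 3 days with 10 ng/ml VEGF, then exposed to compounds in VEGF medium for another 3 days. After fixation, nuclear stain and CD31 immunofluorescence imaging gave mean total tubule length against 0.1% DMSO; suramin (100 uM) inhibition control.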"}, "[15]": {"experiment": "VALA_MIGHUV2_CellCount: Viability Assessment in the VALA Sciences human Umbilical Vein Endothelial Cell Migration (MIGHUV) Assay, Area of Scratch Wound after Recovery (AID 2284314)", "summary_of_the_method": "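Scratch-wounded HUVEC monolayers received test chemical within 30 min, 6-point concentration response in triplicate, 0.1 % DMSO vehicle. After 24 h wound recovery, fixed cells were Hoechst-stained and nuclei imaged; loss of signal versus DMSO indicates reduced viability.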"}}, "note": "Records with an inconclusive call do not appear. Where a structure was tested more than once in an assay, its records may differ in their call. Active and inactive are the calls of the source. The calls were made as follows, unless noted: active = hit-call score of the fitted dose curve at least 0.9, where 1 is the maximum; inconclusive = response in the unintended direction; inactive = score below 0.9."}
{"smiles": "Cc1oc2c(NC(=O)c3c(Cl)cccc3Cl)cccc2c1C(C)(C)O", "values": [{"measurement": "outcome", "setting": "IYD (gene 389434)", "value": "inactive"}]}
{"smiles": "O=c1c(-c2ccc(O)cc2)coc2cc(O)cc(O)c12", "values": [{"measurement": "outcome", "setting": "IYD (gene 389434)", "value": "inactive"}, {"measurement": "outcome", "setting": "[1]", "value": "inactive"}, {"measurement": "outcome", "setting": "SRD5A2 (gene 6716)", "value": "inactive"}]}
{"smiles": "Clc1cc(Cl)c2c(c1)N=C1CCCCCN1C2", "values": [{"measurement": "outcome", "setting": "IYD (gene 389434)", "value": "inactive"}]}
{"smiles": "CCN(CC)C(=O)c1cc(S(=O)(=O)Cc2ccccc2)c(N2CCC(c3ccccc3)CC2)cc1N(CC)CCN(C)C", "values": [{"measurement": "outcome", "setting": "[1]", "value": "inactive"}, {"measurement": "AC50", "setting": "SRD5A2 (gene 6716)", "value": "17.3 µM (active)"}, {"measurement": "outcome", "setting": "SRD5A2 (gene 6716)", "value": "inactive"}]}
{"smiles": "CC(C)(c1cc(Br)c(O)c(Br)c1)c1cc(Br)c(O)c(Br)c1", "values": [{"measurement": "AC50", "setting": "[2]", "value": "0.628 µM (active)"}, {"measurement": "AC50", "setting": "[3]", "value": "5.13 µM (active)"}, {"measurement": "AC50", "setting": "[4]", "value": "4.45 µM (active)"}, {"measurement": "AC50", "setting": "[5]", "value": "3.04 µM (active)"}, {"measurement": "AC50", "setting": "[6]", "value": "2.79 µM (active)"}, {"measurement": "AC50", "setting": "[7]", "value": "2.94 µM (active)"}, {"measurement": "AC50", "setting": "IYD (gene 389434)", "value": "66.2 µM (active)"}, {"measurement": "outcome", "setting": "[8]", "value": "inactive"}, {"measurement": "outcome", "setting": "[9]", "value": "inactive"}]}
{"smiles": "CO[C@H]1/C=C/O[C@@]2(C)Oc3c(C)c(O)c4c(O)c(c(/C=N/N5CCN(C)CC5)c(O)c4c3C2=O)NC(=O)/C(C)=C\\C=C\\[C@H](C)[C@H](O)[C@@H](C)[C@@H](O)[C@@H](C)[C@H](OC(C)=O)[C@@H]1C", "values": [{"measurement": "outcome", "setting": "[1]", "value": "inactive"}, {"measurement": "AC50", "setting": "SRD5A2 (gene 6716)", "value": "54.3 µM (active)"}, {"measurement": "AC50", "setting": "[10]", "value": "89.7 µM (active)"}]}
{"smiles": "CC/C(=C(/CC)c1ccc(O)cc1)c1ccc(O)cc1", "values": [{"measurement": "outcome", "setting": "[8]", "value": "inactive"}, {"measurement": "AC50", "setting": "[10]", "value": "1.3 µM (active)"}, {"measurement": "AC50", "setting": "[11]", "value": "1.54 µM (active)"}]}
{"smiles": "CCCCCCCCCCCC[N+](C)(C)C", "values": [{"measurement": "outcome", "setting": "IYD (gene 389434)", "value": "inactive"}]}
{"smiles": "O=C(Nc1ccc(Cl)cc1)Nc1ccc(Cl)c(Cl)c1", "values": [{"measurement": "outcome", "setting": "[12]", "value": "inactive"}, {"measurement": "outcome", "setting": "[13]", "value": "inactive"}, {"measurement": "outcome", "setting": "[14]", "value": "inactive"}, {"measurement": "outcome", "setting": "[15]", "value": "inactive"}]}
{"smiles": "CCN(Cc1cccc(S(=O)(=O)O)c1)c1ccc(C(=C2C=CC(=[N+](CC)Cc3cccc(S(=O)(=O)O)c3)C=C2)c2ccccc2S(=O)(=O)[O-])cc1", "values": [{"measurement": "AC50", "setting": "IYD (gene 389434)", "value": "100 µM (active)"}, {"measurement": "AC50", "setting": "[1]", "value": "21.7 µM (active)"}, {"measurement": "AC50", "setting": "SRD5A2 (gene 6716)", "value": "2.9 µM (active)"}]}
